Bioassay records (PubChem)
Sampled rows, rich in hits. Any-hit rate of the full collection: about 2.7%.
GLP1R ag = agonists of human GLP-1 receptor; Potency, µM (series often up to 45.6 µM), for inactives: at the top dose activation, actives largely listed as activators; P43220; actives 0.007% (n = 380,000); HEK293 GLP-1R CRE-luciferase, luminescence, 4-6 h; cells express a hypersensitive GLP-1R form; also: % of control where 0% means no effect
IDH1 R132H inh = blocks human mutant IDH1 R132H enzyme | O75874 | IDH1-R132H enzyme, NADPH consumption, diaphorase/resazurin fluorescence | Potency, µM (top dose mostly 76.6 µM), inactives show at the highest dose activity change, negative = inhibition, hits mostly inhibitors | actives 0.093% (n = 390,000) | AID 602179; also: % is scaled to controls: 0 for no effect and ±100 for the full control effect; nearly all actives have a fitted effect of over 65% in size
Target sequence (O75874 whole entry R132H, stated change not applied): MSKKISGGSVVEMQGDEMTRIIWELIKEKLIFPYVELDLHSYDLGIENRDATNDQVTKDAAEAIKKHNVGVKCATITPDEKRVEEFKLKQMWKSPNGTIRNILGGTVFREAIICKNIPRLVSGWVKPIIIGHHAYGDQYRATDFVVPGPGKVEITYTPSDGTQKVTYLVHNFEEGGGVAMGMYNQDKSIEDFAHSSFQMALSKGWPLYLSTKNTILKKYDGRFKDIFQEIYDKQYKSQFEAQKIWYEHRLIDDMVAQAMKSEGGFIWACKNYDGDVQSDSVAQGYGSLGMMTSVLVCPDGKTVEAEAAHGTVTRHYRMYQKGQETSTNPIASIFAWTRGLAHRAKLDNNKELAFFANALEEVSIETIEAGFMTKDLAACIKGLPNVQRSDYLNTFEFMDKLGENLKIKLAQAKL
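IDH1-R132H (0.5 ug/mL) preincubated 30 min with compound, then NADPH (0.016 mM) and alpha-KG (2 mM) added; 80 min at RT, pH 7.5. Remaining NADPH coupled via diaphorase/resazurin to fluorescence (540/590 nm); concentration-response curves normalized to no-enzyme control.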
TrxR1 substrate = is turned over as a substrate by rat TrxR1; purified TrxR1 substrate turnover, NADPH consumption readout; Potency, µM (doses to about 114 µM), for inactives: at the top dose activity change, negative = substrate turnover; actives 0.01% (n = 390,000); AID 588456; also: % is scaled to controls: 0 for no effect and ±100 for the full control effect; nearly all actives have a fitted effect of over 50% in size
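Rat TrxR1, dispensed at 90 nM, was prereduced with 400 uM NADPH (final) for 5 min at ~22 deg C, then incubated with compound 15 min before 400 uM selenite. A first-read NADPH fluorescence drop versus no-compound background flagged substrates.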
GLP-1R inv ag = acts as inverse agonist at human GLP-1 receptor. HEK293 GLP-1R CRE-luciferase, luminescence, 24 h; GLP-1R form is constitutively active. P43220. actives 1.6% (n = 410,000). Potency, µM (series often up to 38.3 µM), for the others: at the highest dose activity change, negative = inhibition, hits mostly inhibitors. AID 624417; also: % is scaled to controls: 0 for no effect and ±100 for the full control effect; nearly all actives have a fitted effect of over 55% in size
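HEK293 cells stably co-expressing constitutively active GLP-1R and a cAMP-responsive luciferase reporter were seeded in DMEM with 10% Nu serum, given compounds after 12 h, and incubated 24 h at 37 deg C. Luminescence was then read.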
HEK293 tox = cytotoxicity counter-screen for GLP-1 receptor inverse agonists. actives 0.13% (n = 410,000). HEK293 cAMP-luciferase reporter cells, luminescence, 24 h. Potency, µM (doses to about 38.3 µM), inactives show top-dose activity change, negative = inhibition, hits mostly inhibitors. AID 624418;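 also: loss of luciferase light is scored as toxicity; % is scaled to controls: 0 for no effect and ±100 for the full control effect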
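Step one: seed cells (200 cells/uL, DMEM with 10% Nu serum, 1% pen-strep). Step two: 12-hour incubation at 37 deg C. Step three: pin 23 nL compound, incubate 24 hr. Step four: add luciferase reagent, read luminescence 12 min later.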
TrxR1 inh = inhibitors of rat thioredoxin reductase 1; O89049; recombinant rTrxR1, NADPH fluorescence consumption, selenite substrate; Potency, µM (highest dose often 114 µM), without a hit: at the highest dose activity change, negative = inhibition, most hits filed as inhibitors; actives 1% (n = 390,000); also: % is scaled to controls: 0 for no effect and ±100 for the full control effect; nearly all actives have a fitted effect of over 65% in size
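Rat TrxR1 (90 nM in the dispensed reagent) was pre-reduced with 400 uM NADPH for 5 min at room temperature, then incubated with compound for 15 min. After 400 uM selenite was added, NADPH fluorescence (Ex 340/Em 450 nm) was followed for 8 min.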
* = called active by the depositor; [ ] = dose if it differs, or a comment. Calls follow the shape of the dose curve; as a rule, active = well fitted curve in the direction sought with a large enough effect; inconclusive = small, poorly fitted or top-dose-only effect, or another doubt; inactive = no such curve, though single readings can be large; an effect the other way counts as inactive or inconclusive. Potency is read from the fitted curve at half-maximal effect.

`CCn1nnc(NC(=S)NC(=O)c2ccc(-c3cccc(Cl)c3)o2)n1` gave GLP1R ag -1%, IDH1 R132H inh -6%, TrxR1 substrate 4%[57.1 µM], GLP-1R inv ag -22%, HEK293 tox 5µM* and TrxR1 inh inconclusive.
CCN1C(=O)[C@H]2[C@@H](c3ccc(-c4cccc(Cl)c4)cc3)N3CCCC[C@@]3(C(=O)OC)[C@H]2C1=O was read as GLP1R ag -1%, IDH1 R132H inh 8%, TrxR1 substrate 6%[57.1 µM], GLP-1R inv ag 10µM*, HEK293 tox -24% and TrxR1 inh 24%.
`O=C(Cc1cccc2ccccc12)NCC(=O)N1CCN(Cc2cccc(C(F)(F)F)c2)CC1` gave GLP1R ag 2%, IDH1 R132H inh -1%, TrxR1 substrate -6%, GLP-1R inv ag 10µM*, HEK293 tox -3% and TrxR1 inh 10%.
`COc1ccc(NC(=O)[C@@H]2CC=C[C@@H]3CCN(C4CC4)C(=O)[C@@H]32)cc1` gave TrxR1 substrate 5% and TrxR1 inh 9%.
Screening CCCCCCSc1ccc([C@H]2N[C@@](Cc3ccccc3)(C(=O)OC)[C@H]3C(=O)N(C)C(=O)[C@@H]23)cc1 returned GLP1R ag 12%, IDH1 R132H inh -4%[38.3 µM], TrxR1 substrate -12%, GLP-1R inv ag 11µM*, HEK293 tox -6% and TrxR1 inh -7%.
Cn1cc(CNCc2ccccc2OCC(O)CN2CCc3ccccc3C2)cn1 (stereo unspecified) was read as GLP1R ag -2%, IDH1 R132H inh 10%, TrxR1 substrate 7%[57.1 µM], GLP-1R inv ag 8.9µM*, HEK293 tox inconclusive and TrxR1 inh 33%[57.1 µM].
For Cc1ccc(C)c(S(=O)(=O)N2CCCC2CNC(=O)C(=O)Nc2ccccc2)c1 (stereo unspecified) the results were GLP1R ag -1%, IDH1 R132H inh -4%, GLP-1R inv ag inconclusive and HEK293 tox 2%.
Screening CC1Cc2cc(S(=O)(=O)CCC(=O)NCc3ccccc3Cl)ccc2N1C(=O)C1CC1 (stereo unspecified) returned IDH1 R132H inh -12%, TrxR1 substrate 4%, GLP-1R inv ag -20%, HEK293 tox -22% and TrxR1 inh 11%.
`C[C@H](O)[C@@H]1C(=O)N2CCc3c([nH]c4ccccc34)[C@@H]2C[C@@H]1N(C)C(=O)c1cc(Cl)cc(Cl)c1` gave GLP1R ag 0%, GLP-1R inv ag inconclusive and HEK293 tox -14%.
COc1cc(-c2nc(-c3ccccc3)c(-c3ccc(F)cc3)[nH]2)cc2c1OCO2 was read as GLP1R ag -12%, IDH1 R132H inh 2%, TrxR1 substrate 44%, GLP-1R inv ag inconclusive, HEK293 tox 15% and TrxR1 inh -18%.
O=C(CN1C(=O)CC(c2ccccc2)Sc2ccccc21)Nc1cccc(Cl)c1 (stereo unspecified) was read as GLP1R ag 9%, IDH1 R132H inh -6%, TrxR1 substrate -3%, GLP-1R inv ag 2%, HEK293 tox -10% and TrxR1 inh 12%.
For CCOC(=O)c1nn(-c2ccc3c(c2)CCN3C(C)=O)cc1O the results were GLP1R ag 0%, IDH1 R132H inh -3%, TrxR1 substrate 442%, GLP-1R inv ag 11µM*, HEK293 tox -17% and TrxR1 inh 41%.
Screening O=C(NCCCN1CCCC1)c1ccc(CSCc2cccc(Cl)c2)o1 returned GLP1R ag 6%, IDH1 R132H inh 2%, TrxR1 substrate 6%, GLP-1R inv ag inconclusive, HEK293 tox -13% and TrxR1 inh 17%.
Screening Cc1ccc(NC(=O)CN(C)CC(=O)Nc2sc3c(c2C(N)=O)CCC3)cc1 returned GLP1R ag 12%, IDH1 R132H inh 2%, TrxR1 substrate -3%, GLP-1R inv ag inconclusive, HEK293 tox -14% and TrxR1 inh -12%.
Screening C/C=C1\COC(C(=O)NCc2cccc(OC)c2OC)(C(F)(F)F)C=C1C=C(C)C (stereo unspecified) returned TrxR1 substrate -6% and TrxR1 inh -18%.
For COc1ccc(NC(=O)C(C)Sc2cc(-c3ccccc3)nc(C)n2)cc1Cl (stereo unspecified) the results were IDH1 R132H inh 2%, TrxR1 substrate 0%, GLP-1R inv ag inconclusive, HEK293 tox -5% and TrxR1 inh 11%.
`CCC(C)Sc1ccc(-c2nc3ccc(C)cn3c2NCc2ccccc2)cc1OC` (stereo unspecified) gave GLP1R ag -4%, IDH1 R132H inh 7%, TrxR1 substrate 102%, GLP-1R inv ag 2.8µM*, HEK293 tox -25% and TrxR1 inh 27%.
CN1CCc2nc3sc(C(=O)Nc4cccc(C#N)c4)c(N)c3cc2C1 was read as TrxR1 substrate 5%, GLP-1R inv ag 44%, HEK293 tox 14% and TrxR1 inh 15%.
Cc1cc(Br)ccc1NC(=O)c1cc2c(s1)-c1ccccc1SC2 was read as TrxR1 substrate 8%, GLP-1R inv ag 10µM*, HEK293 tox -7% and TrxR1 inh -15%.
`COc1ccc(CNC(=O)CN2C(=O)CSc3ccc(S(=O)(=O)N4CCCC4)cc32)cc1` gave IDH1 R132H inh -11%, TrxR1 substrate -3%, GLP-1R inv ag -24%, HEK293 tox -6% and TrxR1 inh 4%.
Screening CCOc1ccccc1N(CC(=O)NC1CCCCC1)C(=O)c1nsc(Cl)c1Cl returned GLP1R ag 15%, IDH1 R132H inh 1%, TrxR1 substrate -5%, GLP-1R inv ag 10µM*, HEK293 tox 2% and TrxR1 inh 12%.
`Cc1cccc(NS(=O)(=O)c2ccc3c(c2)C(C)(C)C(=O)N3C)c1` gave IDH1 R132H inh 30%, TrxR1 substrate 6%[57.1 µM], GLP-1R inv ag 5%, HEK293 tox -6% and TrxR1 inh 4%[57.1 µM].
For CCCS(=O)(=O)c1ncc(Cl)c(C(=O)N2CCN(c3ccc(OC)cc3)CC2)n1 the results were IDH1 R132H inh 6%, TrxR1 substrate 5%[57.1 µM], GLP-1R inv ag inconclusive, HEK293 tox inconclusive and TrxR1 inh 8.9µM*.
COc1cc(C2C(C#N)=C(N)N(c3ccc(F)cc3)C3=C2S(=O)(=O)CC3)ccc1O (stereo unspecified) was read as GLP1R ag 3%, IDH1 R132H inh -1%, TrxR1 substrate 7%, GLP-1R inv ag 18%, HEK293 tox -25% and TrxR1 inh 11µM*.
`COc1ccc(CNC(=O)c2cc(C3CC3)nc3c2cnn3C(C)C)cc1` gave GLP1R ag 8%, IDH1 R132H inh 16%, TrxR1 substrate 3%, GLP-1R inv ag inconclusive, HEK293 tox 2% and TrxR1 inh 3%.
